# Bead autofluor = flagged as autofluorescent in microsphere protease counterscreen | compound autofluorescence counterscreen, microsphere flow cytometry; hits give high values | fluorescence intensity (no concentration beside the values) | 360,000 tested, 3.1% active | AID 624483; in the data active = fluorescence intensity above about 16000; inconclusive = no clear call, values can overlap the other calls
# Anthrax LF inh2 = blocks Bacillus anthracis lethal factor protease. P15917. multiplex microsphere protease cleavage assay, LF. inhibition, % at 10 µM. 360,000 tested, 0.12% active; note: plate controls were buffer without enzyme for full effect and enzyme alone for no effect
# BoNT A protease = inhibitors of Botulinum neurotoxin A light chain protease; 360,000 tested, 0.17% active; multiplex microsphere protease substrate cleavage, flow cytometry; inhibition, % at 10 µM; note: plate controls were buffer without enzyme for full effect and enzyme alone for no effect
# BoNT F protease = blocks Botulinum neurotoxin F light chain protease | Multiplex microsphere protease cleavage assay, flow cytometry | inhibition, % at 10 µM | 360,000 tested, 0.22% active | AID 588497; in the data active = inhibition above about 35%, passing the limit was not always enough; inconclusive = no clear call, values can overlap the other calls; note: plate controls were buffer without enzyme for full effect and enzyme alone for no effect
# GDH-TPI counter = counter-screen for M. tuberculosis FBA inhibitors: GDH-TPI coupled enzymes | inhibition, % at 4.8 µM | 360,000 tested, 1.2% active | GDH-TPI coupled enzyme counterscreen, NADH absorbance; in the data active = inhibition above about 30%;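 note: 0% = DMSO wells and 100% = wells lacking the enzyme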
# Mtb FBA inh = inhibitors of M. tuberculosis fructose-bisphosphate aldolase | inhibition, % at 1 µM | 360,000 tested, 2.3% active | purified M. tuberculosis FBA, fluorescence read-out | P9WQA3 | AID 588726; in the data active = inhibition above about 27%;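 note: 0% = vehicle and 100% = reference inhibitor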
# Target sequence (P9WQA3 whole entry, looked up): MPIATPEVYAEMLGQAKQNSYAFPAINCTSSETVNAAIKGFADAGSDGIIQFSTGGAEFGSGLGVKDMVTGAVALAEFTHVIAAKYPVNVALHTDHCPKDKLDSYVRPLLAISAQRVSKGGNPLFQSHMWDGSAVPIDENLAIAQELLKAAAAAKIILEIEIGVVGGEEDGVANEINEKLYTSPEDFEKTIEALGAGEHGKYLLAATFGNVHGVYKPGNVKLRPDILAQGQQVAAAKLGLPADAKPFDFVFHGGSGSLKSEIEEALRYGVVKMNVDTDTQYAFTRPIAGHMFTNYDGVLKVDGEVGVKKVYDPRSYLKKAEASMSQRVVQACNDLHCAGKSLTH
# Starred values were filed as active, the others as inactive; ? = inconclusive; / = no result shown; + = active, no number; ! = a repeat was not active. An excerpt weighted towards active compounds, which were near 6.6% of everything screened. Cut-off read from the data, not from the text of the source, unless noted: active = inhibition above about 30%; inconclusive = no clear call, values can overlap the other calls; inactive = below that.
SMILES,Bead autofluor,Anthrax LF inh2,BoNT A protease,BoNT F protease,GDH-TPI counter,Mtb FBA inh
C=CCn1c(CSCc2ccc(Cl)cc2Cl)nnc1SCC(=O)Nc1ccc(C(=O)O)cc1,4752,2,1,-2,0,-1
CCOC(=O)c1ccc(NC(=O)CCNS(=O)(=O)c2ccc3c(c2)oc(=O)n3C)cc1,23217*,-2,0,0,15,-1
CCOc1ccc(C(=O)COC(=O)C2COc3ccccc3O2)cc1 (stereo not drawn),3765,4,0,-4,-3,0
CC(C)[C@@H](CO)NS(=O)(=O)c1ccc(Br)cc1F,3891,-7,0,6,4,0
Cc1nc2ccc(S(=O)(=O)NCC(=O)NC(C)c3ccccc3)cc2s1 (stereo not drawn),4590,2,0,-8,-2,2
COc1ccc(CC(N)c2csc(Nc3nc(C)cnc3C)n2)cc1 (stereo not drawn),4000,-8,0,-20,12,2
C/C(=N\NC(=O)CC#N)C1COc2ccccc2O1 (stereo not drawn),2243,-1,0,-4,4,0
O=C(O)c1ccc(-c2nc(-c3ccc(Cl)cc3)cs2)cc1,2179,-1,0,5,2,2
COc1ccc(-c2nc3ccc(Br)cn3c2CC(C)(C)C)cc1OC,6126,0,0,-14,/,-1
Clc1cccc(Cc2c(-c3ccco3)nc3c4ccccc4ccn23)c1,6930,-2,0,-11,/,/
O=C1CC(c2cccc(F)c2)SC(N(c2ccccc2)c2ccccc2)=N1 (stereo not drawn),23403*,-1,0,-2,6,-3
O=C(/C=C/c1ccco1)NC(=S)Nc1ccccc1,4152,-3,-1,?,40*,-2
Cc1cccc(-n2cnc3c(c2=O)c2nc4ccccc4nc2n3Cc2ccco2)c1,4226,2,3,25,7,16
C=CCN1C(=O)c2cccc3c(N4CCCCC4)ccc(c23)C1=O,6017,15,30*,14,4,7
CCOC(=O)C1CCCN(C(=O)c2cn(C)c3ccc(S(=O)(=O)N4CCCC4)cc3c2=O)C1 (stereo not drawn),21667*,0,?,4,21,2
CCc1cc(=O)oc2cc(OCC(=O)N3CCC(C(N)=O)CC3)ccc12,5847,-3,0,-2,12,23
CCOC(=O)C1=C(C)NC(=O)NC1c1ccco1 (stereo not drawn),23226*,0,-1,2,17,1
CC(O)CNc1cc(N)c([N+](=O)[O-])cc1[N+](=O)[O-] (stereo not drawn),2001,-1,0,-1,43*,-5
COc1ccc(CCNC(=O)CSCc2n[nH]c(=O)[nH]2)cc1OC,20702*,-2,?,1,-6,23
CNC(=S)N(Cc1cccs1)Cc1cc2cc(OC)ccc2[nH]c1=O,2483,1,1,-2,8,6
CNC(C)C(=O)NC(C(=O)NC(C)C(=O)Nc1cccc2ccccc12)C(C)C (stereo not drawn),3620,-3,0,-8,14,5
COc1ccc(N(CC(=O)N2CCc3ccccc32)S(=O)(=O)c2c(C)n[nH]c2C)cc1,17257*,-23,?,12,-11,1
O=C(Nc1cccc(Cl)c1Cl)C1CCN(c2ncccn2)CC1,22389*,-1,-9,-12,-11,3
CCN(CC)C(=O)COc1ccc2oc(-c3ccco3)cc(=O)c2c1,2606,-1,0,0,25,134*
O=C(c1ccc(N2CCN(C(=O)c3cccc(F)c3)CC2)cc1)c1cccc(F)c1,5574,0,0,6,31*,-1
SMILES,Bead autofluor,Anthrax LF inh2,BoNT A protease,BoNT F protease,GDH-TPI counter,Mtb FBA inh
Cc1ccc(Nc2c(-c3ccco3)nc3ccccn23)cc1,11230,-5,0,-11,22,121*
Cc1ccc(NC(=O)NC2CCCCCCC2)cc1C,4484,1,1,5,-6,3
COc1cccc(/C=N/NC(=O)CSCC(=O)Nc2ccccc2)c1O,11016,-3,-1,-4,7,0
CC(C)(C)C(=O)COC(=O)c1cccc(NC(=O)c2ccco2)c1,23138*,-3,1,1,-5,0
COc1ccc(-c2nnc(-c3cccnc3)o2)cc1OC,24717*,-2,-7,-9,4,3
O=C(Nc1nc2ccccc2n1CCN1CCOCC1)c1cn(-c2ccccc2)nc1-c1ccccc1,2441,-10,0,-4,42*,1
COc1cc(C2NC(=O)NC(C)=C2C(=O)OC(C)(C)C)ccc1OCC(N)=O (stereo not drawn),21970*,2,?,-8,-2,1
COc1cccc(OC)c1C(=O)Nc1ccccc1N1CCCC1,3921,4,1,?,-3,2
CC1Cc2ccccc2N1C(=O)Cn1cnc2ccccc21 (stereo not drawn),4744,-10,-2,-8,-3,3
O=C(O)c1ccccc1N=Nc1ccc(O)cc1,5533,-1,1,-4,36*,-6
COc1ccc(-c2cc3nc(-c4ccccc4)cc(N4CCC5(CC4)OCCO5)n3n2)cc1,8237,-3,0,-12,14,28*
C=CCn1c(N)c(C(=O)Nc2ccccc2)c2nc3ccccc3nc21,3463,-1,2,-4,5,10
C=CCOc1ccccc1C1NC(=O)NC(C)=C1C(=O)NCc1ccccc1 (stereo not drawn),17255*,1,?,-5,10,0
CN(C)S(=O)(=O)NCCNC(=O)c1cc(OCC(F)(F)F)ccc1OCC(F)(F)F,2622,1,0,0,9,2
CC(=O)Nc1ccc(-c2nnc(SCc3c(C)cc(C)cc3C)n2C)cc1,23890*,0,0,-3,3,-7
O=C(COC(=O)Cc1c(F)cccc1Cl)Nc1nnc(-c2ccccc2)o1,5515,-3,0,0,2,1
COC(=O)c1cn(C(=O)c2ccccc2F)nc1N,21604*,1,4,6,3,0
Fc1ccc(-c2ccnc3nc(N4CCOCC4)nn23)cc1,23704*,-1,-1,-3,8,52*
Cc1c(OC(C)C(=O)NCc2ccccn2)ccc2c3c(c(=O)oc12)CCC3 (stereo not drawn),6024,2,2,2,13,30*
Cn1cc(CN2CCc3ccccc3C2)c2ccccc21,21029*,1,-3,-4,-10,-5
O=C(COC(=O)CNC(=O)c1ccc(Br)o1)Nc1ccccc1OC(F)F,4397,-8,-1,-3,5,-3
C/C(=N/Nc1cc(-c2ccccc2)nc(-c2ccccc2)n1)c1ccc(O)cc1,8856,-4,0,1,19,4
COc1ccc(CC(C(=O)Nc2cc(C)ccc2C)/C(N)=N/O)cc1 (stereo not drawn),16939*,-2,-1,-1,5,4
COc1cc(C(=O)NCCC(=O)N2CCCCC2)cc(OC)c1OC,3910,-16,-2,-14,0,1
CC(=O)Nc1ccc(NC(=O)CSc2nnc(-c3cccnc3)o2)cc1,?,?,-1,-12,0,-1
